About 83,000 compounds went through this panel and 20% of them were active in at least one assay; those are over-represented in the sample as a whole.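 The test compound was applied at a single concentration to cells in 96-well plates for 48 hours, and percent growth was recorded.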 Calls of active or inactive are those of the source. Rule for the calls: active = growth percent below 10; inactive = the rest.
Tested on: NCI-H23 lung
Assay: NCI-60 one-dose screen, 48 h (100 = growth as untreated, 0 = no growth, -100 = all killed)
Conditions: 10 µM unless noted

**Q.** For CCCCCSB(SCCCCC)c1ccccc1, which growth is on record?
**A.** 99.9% (inactive)

**Q.** How did the growth turn out when c1ccc(CNc2ccc3nc(CCC4CCCCC4)[nH]c3c2)cc1 was run?
**A.** 68.2% (inactive)

**Q.** How did the growth turn out when S=c1ssnc1-c1cccs1 was run?
**A.** 85% (inactive)

**Q.** For O=C(/C=C/c1ccc(Br)cc1)c1ccc(-n2cc(CN3CCN(c4cc5c(cc4F)c(=O)c(C(=O)O)cn5C4CC4)CC3)nn2)cc1, which growth is on record?
**A.** 85.4% (inactive)

**Q.** For COc1ccc(Cc2cnc(NC(=O)c3sc4ccccc4c3Cl)s2)cc1, which growth is on record?
**A.** 28.4% (inactive)

**Q.** How did the growth turn out when N#C/C(=C\c1ccc(Cl)cc1Cl)C(=O)Nc1ncc(Cc2ccc(Cl)c(Cl)c2)s1 was run?
**A.** 91.8% (inactive)

**Q.** Which growth does the source give for N#Cc1c(-c2cccc([N+](=O)[O-])c2)cc(-c2ccc(Nc3nc(Nc4ccc(F)cc4)nc(Nc4ccc(F)cc4)n3)cc2)nc1N here?
**A.** 98.6% (inactive)

**Q.** For O=C(CCCCCCN1CC(=O)N2[C@@H](c3ccc(Cl)cc3)c3[nH]c4ccccc4c3C[C@H]2C1=O)NO, which growth is on record?
**A.** 71.3% (inactive)

**Q.** How did the growth turn out when CCCCCCCCn1ccc2cc(NC(=O)Cn3cc(CN4CCC(C)CC4)nn3)ccc21 was run?
**A.** 79.4% (inactive)

**Q.** CCCC(O)Cn1ncc(C(=O)OCC)c1NC(=O)NCc1cccc(F)c1 (centres undefined) was tested. Which growth did it give?
**A.** 91.2% (inactive)

**Q.** Which growth does the source give for COc1cc2c3c(c1O)-c1ccccc1[C@@H]1OC(=O)N(CC2)[C@H]31 here?
**A.** 100% (inactive)

**Q.** For C/C(=C(/c1ccc(Cl)cc1)c1ccc(OCCCN(C)C)cc1)c1ccc(Cl)cc1, which growth is on record?
**A.** 91.2% (inactive)

**Q.** Cc1cc(C(=O)Nc2cc(Nc3ncccc3-c3ncnc4nc[nH]c34)ccc2F)cc(C(F)(F)F)c1 was tested. Which growth did it give?
**A.** 25.2% (inactive)

**Q.** How did the growth turn out when CCOC(=O)NN1CC(O)=C(c2nc(-c3ccc(Br)cc3)cs2)C1=N was run?
**A.** 101% (inactive)

— PubChem BioAssay (NCI)
